Source: PubChem
D3 ag: D3 dopamine receptor (human) agonism. max activation, %. 410,000 compounds, 0.58% hits. P35462. AID 652048. D3R DiscoveRx beta-arrestin cells, luminescence, 90 min; in the data active = max activation above about 30%
Target sequence (P35462 whole entry, looked up): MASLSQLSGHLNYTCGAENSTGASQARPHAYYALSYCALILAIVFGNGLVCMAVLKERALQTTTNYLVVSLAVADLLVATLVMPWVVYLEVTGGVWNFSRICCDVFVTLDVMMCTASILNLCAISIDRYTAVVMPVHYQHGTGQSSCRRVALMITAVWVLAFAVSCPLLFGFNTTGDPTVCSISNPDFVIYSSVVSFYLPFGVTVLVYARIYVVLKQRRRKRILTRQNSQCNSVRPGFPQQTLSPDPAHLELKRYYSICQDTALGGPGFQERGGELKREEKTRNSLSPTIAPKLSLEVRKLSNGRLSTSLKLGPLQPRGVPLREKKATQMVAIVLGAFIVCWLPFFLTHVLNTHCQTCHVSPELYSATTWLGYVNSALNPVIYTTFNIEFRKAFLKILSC
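Cells at 1500/well, incubated overnight, then treated with pinned compounds (dopamine as control) for 90 min at 37 degrees C. DiscoveRx reagent added for 30 - 60 minutes at room temperature; luminescence read.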
D1 antag: human D1 dopamine receptor antagonism | HEK293 TREx D1 cells, calcium flux, dopamine EC80; stronger effect = lower value | activity change, negative = inhibition, % at 10 µM | 360,000 compounds, 3.2% hits | AID 504652; in the data active = activity change below about -30%
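Compound effects on dopamine-evoked calcium signalling were measured in tetracycline-induced HEK293 Trex D1 cells. Dopamine at EC80 followed a 180 s compound pre-read, and fluorescence was tracked kinetically for 180 s more.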
D1 potentiator: enhances dopamine response at the human D1 receptor; HEK293 TREx D1 cells, calcium flux, dopamine EC20 potentiation; P21728; 360,000 compounds, 0.036% hits; potentiation, % at 10 µM; in the data active = potentiation above about 30%
ERG Ets-DNA blk: blocks human ERG Ets domain binding to DNA | P11308 | fluorescence polarization, His-ERG Ets domain / labelled DNA | Potency, µM (highest dose often 76.9 µM), usual class: inhibitors | 370,000 compounds, 0.028% hits; active = well fitted inhibition curve with a large enough effect in the polarisation, with a control signal flat; inconclusive = small, poorly fitted or top-dose-only effect, or effect the other way, or a change in a side signal; inactive = no such curve, though single readings can be large or run the other way; the % refers to the polarisation;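 note: polarization taken with two DNA probes labelled with fluorescein and Texas red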
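His-tagged ERG Ets domain (1 uM in the protein solution; 300mM KCl, 50mM Tris-HCl, 1mM EDTA, 1mM DTT, pH 7.5) received compound, then a probe mix of 5 nM fluorescein-DNA and 100nM Texas-615-DNA. Fluorescence polarization was read for both dyes.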
DRD3 antagonist: blocks the human D3 dopamine receptor; P35462; D3R cells, DiscoveRx beta-arrestin luminescence, antagonist mode; stronger effect = lower value; max response, negative = inhibition, %; 360,000 compounds, 2.5% hits; AID 652054; in the data active = max response below about -50%; inconclusive = no clear call, values can overlap the other calls
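Cells expressing the human receptor were seeded at 1500 cells/well, incubated overnight at 37 degrees C in 5% CO2, then exposed to library compounds with dopamine controls for 90 minutes at 37 degrees C before luminescent detection.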
D1 ag: human D1 receptor agonism; P21728; HEK293 T-REx D1 cells, calcium flux, agonist mode; activation, % at 2 µM; 360,000 compounds, 1% hits; AID 504660; in the data active = activation above about 30%
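Agonism was scored from calcium flux recorded over 180 s (1 read/s) after pintool compound addition, following a 10-cycle baseline. Cells were inducible force-coupled HEK293 TREx D1, plated overnight at 30 C and loaded with no-wash calcium dye.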
Of the large screens only hits and unclear results are named; the others gave an inactive call. Most compounds without a hit are left out; they make up all but 6.1% or so of the library.

CCN(CC)S(=O)(=O)c1cc(NC(=O)c2ccc(Br)s2)ccc1C	D1 antag -33
O=C(Cc1csc(Nc2nc(=S)[nH]c3ccccc23)n1)NCCCN1CCN(c2ccccc2F)CC1	D1 antag -86, DRD3 antagonist -69
O=C(Nc1ccccc1)Nc1ccc(F)c([N+](=O)[O-])c1	D1 antag -48
CCOc1ccc(OCc2ccc(C(=O)OCc3ccccn3)o2)cc1	D1 ag 32.0
CC(CN1CCCCC1)OC(=O)c1ccc2c(c1)OCO2 (stereo not given)	none
CCOc1ccccc1N(CC(=O)OC)S(=O)(=O)c1ccccc1	none
CC1(C)CC(=O)C(C=Nc2cccnc2/N=C/C2=C(O)CC(C)(C)CC2=O)=C(O)C1	DRD3 antagonist -143
Nc1c2c(nc3ccc(Br)cc13)N(c1ccccc1)CC2	none (no result: ERG Ets-DNA blk)
COC(=O)C[C@@H]1CC[C@@H](NC(=O)C2CCC2)[C@@H](CO)O1	none (no result: D1 antag, D1 potentiator, ERG Ets-DNA blk, D1 ag)
COc1ccccc1N1CCN(CCCCN2C(=O)c3ccccc3C2=O)CC1	DRD3 antagonist -107 (no result: D1 antag, D1 potentiator, D1 ag)
CCOC(=O)c1nnn(-c2nonc2N)c1-c1ccccc1	D1 antag -44.3
CC1CCN(CCOc2ccc(C(=O)c3ccccc3)cc2)CC1	none
O=C(COc1ccccc1)Nc1c(C(=O)N2CCC(N3CCCCC3)CC2)oc2ccccc12	none
CC(C)(C)c1ccc(C(=O)NCCc2csc(-c3ccc(Cl)cc3)n2)cc1	none (no result: DRD3 antagonist)
CC1(C)CC(=O)c2c(O)cc(OCC(=O)Nc3ccc(CCO)cc3)cc2O1	D3 ag 34.0
O=C1CCCc2c1[nH]c1ccc(CN3CCCCC3)cc21	DRD3 antagonist -53.8
CC(CN1CCCC1)OC(=O)c1ccc(Cl)cc1 (stereo not given)	DRD3 antagonist -54
O=C(Nc1nccs1)c1csc([C@H]2C[C@H](O)[C@@H](CO)O2)n1	none (no result: D1 antag, D1 potentiator, ERG Ets-DNA blk, D1 ag)
Nc1nonc1N/N=C/c1c(O)ccc2ccccc12	D1 ag 31
Cc1ccc(S(=O)(=O)N2CCN(C(=O)CSc3ccc(F)cc3)CC2)cc1	none
CN(C)CCCN(C(=O)c1ccc(S(=O)(=O)N(C)Cc2ccccc2)cc1)c1nc2cc3c(cc2s1)OCO3	D1 antag -55
CN(C)CCNC(=O)c1cccc(-c2cc(NC=O)c3ncc(-c4cccc(C(F)(F)F)c4)n3c2)c1	DRD3 antagonist -52 (no result: D1 antag, D1 potentiator, ERG Ets-DNA blk, D1 ag)
Cc1nc2c(c(C)nn2-c2ccccc2)c(C)c1CCC(=O)Nc1ccc(F)cc1	D3 ag 44 (no result: DRD3 antagonist)
O=C(COC(=O)C12CC3CC(CC(C3)C1)C2)N1CCN(S(=O)(=O)c2ccccc2)CC1	none
COc1ccc(CC(=O)OCC(=O)N2CCCc3ccccc32)cc1	D1 antag -41.5
Cc1noc(C)c1C(=O)NCc1cccs1	ERG Ets-DNA blk inconclusive
CCN(CC)CCNC(=O)CCc1c(C)nc2c(c(C)nn2-c2ccc(C)cc2)c1C	DRD3 antagonist -50
Cc1cc(NC(=O)CCC(=O)N(CCC(C)C)C(C(=O)NCC2CCCO2)c2ccccc2C)no1 (stereo not given)	D3 ag 40.7
CCCN1CCN(C(=O)c2ccccc2-c2nc3ccccc3s2)CC1	none
COc1ccc(/C=C/c2nc(C#N)c(NCCN(C)C)o2)cc1OC	D1 antag -30
Cc1ccc2nc(N3CCC(C(=O)N4CCN(c5cccc(C)c5C)CC4)CC3)[nH]c2c1	none (no result: DRD3 antagonist)
O=C(N/N=C/c1c[nH]c2ccccc12)c1cc(-c2ccccc2)n[nH]1	none
COc1ccc(NC(=O)Nc2ccc(F)cc2)cn1	none
CCO/N=C(\C)c1c(O)cc(C(C)C)n(-c2ccccc2)c1=O	D1 antag -36
CCOC(=O)[C@@H]1[C@H]2COc3ccc(Br)cc3[C@H]2N2C(=O)N(c3ccc(F)cc3)C(=O)[C@@]12C	DRD3 antagonist inconclusive
CC1(C)CC(=O)c2cc(C(=O)NNc3ccccc3)c(=O)n(-c3ccccc3)c2C1	none
CCc1ccc(NCc2cc3cc4c(cc3n(CC(=O)Nc3ccc(Cl)cc3)c2=O)OCO4)cc1	D1 ag 176 (no result: DRD3 antagonist)
O=C(/C=C/c1ccccc1)NC(NC(=S)Nc1cccc(O)c1)C(Cl)(Cl)Cl (stereo not given)	DRD3 antagonist -61.7 (no result: ERG Ets-DNA blk)
COc1cc(OC)cc(C(=O)Nc2ccc(C(=O)c3ccncc3)cc2)c1	D1 antag -38
Cc1ccc(SCc2c(C(=O)N/N=C/c3ccoc3)nnn2-c2nonc2N)cc1	D1 antag -45
O=C1CN2C(=Nc3ccc(Br)cc3C2c2ccccc2)CCN1 (stereo not given)	none
CC(C)NC(=O)C1CCN(Cc2cccc(OCc3ccccc3)c2)CC1	none (no result: D1 antag, D1 potentiator, ERG Ets-DNA blk, D1 ag)
CC(CN1CCOCC1)OC(=O)c1ccc(Br)cc1 (stereo not given)	DRD3 antagonist -67
COc1cc(-c2coc3c(C(=O)NCc4cccc(Cl)c4)cccc23)ccc1O	none (no result: D1 antag, D1 potentiator, ERG Ets-DNA blk, D1 ag)
N#CCSc1ccccc1NC(=O)COC(=O)Cc1c[nH]c2ccccc12	none
Cc1cccc(N2C(=O)c3cccc4cccc(c34)C2=O)c1	none
CCOC(=O)Cn1c(=O)oc2cc(S(=O)(=O)NC(C)(C)CC)ccc21	none
Cc1ccc(-c2nn3c(C)nnc3s2)cc1NCc1c(F)cccc1Cl	none (no result: ERG Ets-DNA blk)
CC(OC(=O)c1nn(C)c(=O)c2ccccc12)C(=O)NC1CCCCC1C (stereo not given)	none
CC(=O)Oc1ccc2c(c1)C(=O)CCCCCC(=O)O2	DRD3 antagonist -70 (no result: D1 antag, D1 potentiator, ERG Ets-DNA blk, D1 ag)
CCc1ccc2nc(NC(=O)Cn3cnc4ccccc4c3=O)sc2c1	none
Cc1ccc(C2(C)NC(=O)N(CC(=O)N3CCN(S(=O)(=O)c4cccs4)CC3)C2=O)cc1 (stereo not given)	DRD3 antagonist -53
Cn1c(=O)[nH]c(=O)c2c1nc(Br)n2CCOc1ccccc1	DRD3 antagonist -53.5
NC(=O)c1ccc(SCC(=O)OCC(=O)N2CCCC2=O)c([N+](=O)[O-])c1	D1 antag -43
COc1ccc(NC(=O)CC2C(=O)N(c3ccc(Cl)cc3)C(=S)N2CCc2ccncc2)cc1 (stereo not given)	none
CCCCN(C)S(=O)(=O)c1ccc(C(=O)N(CCN(C)C)c2nc3ccc(C)cc3s2)cc1	D1 antag -38.9
